# Measurements: the supplement of paper PMC10849652
# Targets with a hit are over-represented here; the source holds about 8,800 in all. About 0.5% of all pairs of compound and target were hits. Unmarked numbers belong to inactive results.
# Legend:
# Test in all cases: log2 fold change, soluble protein after heating vs DMSO (PISA); higher = thermal stabilisation; K562 lysate, 10 uM; active = over 0.2 and 3.5 SD of the protein, either way, in both replicates (recomputed)
# [1] = compound: CS(=O)(=O)CCNCc1ccc(-c2ccc3ncnc(Nc4ccc(OCc5cccc(F)c5)c(Cl)c4)c3c2)o1 [lapatinib]
# Outline: (§1)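 To prepare the extract, K562 pellets were dounce-homogenised in PBS pH 7.4 with 1 mM MgCl2, giving crude material at 1 mg/mL protein. This was treated with 10 μM compound for 30 min, then heated in aliquots for 3 min over 48°C-58°C before pooling and addition of NP-40 to 0.5% at 4°C. Centrifugation at 21,000xg for 90 min left soluble protein in the supernatant, which TMTpro 16plex LC-MS/MS quantified with equalised channel sums. Results are log-two fold changes in thermal stability compared with solvent controls, from duplicates.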
# [2] = compound: CS(=O)(=O)N1CCN(Cc2cc3nc(-c4cccc5[nH]ncc45)nc(N4CCOCC4)c3s2)CC1 [pictilisib]
# Outline: as §1
# [3] = compound: C[C@@H](Oc1cc(-c2cnn(C3CCNCC3)c2)cnc1N)c1c(Cl)ccc(F)c1Cl [crizotinib]
# Outline: as §1
# [4] = compound: C[C@H](C1=CC=C(C=C1)C(=O)NC2=C3C=CNC3=NC=C2)N
# Outline: as §1
# [5] = compound: C[C@H](Nc1ncnc2nc[nH]c12)c1cc2cccc(Cl)c2c(=O)n1-c1ccccc1 [duvelisib]
# Outline: as §1
# [6] = compound: Cc1cc(Nc2cc(CN3CCOCC3)c3nc(C)c(Cc4ccc(Cl)cc4F)n3n2)n[nH]1 [gandotinib]
# Outline: as §1
# [7] = compound: Cc1cc(Nc2cc(N3CCN(C)CC3)nc(Sc3ccc(NC(=O)C4CC4)cc3)n2)n[nH]1 [tozasertib]
# Outline: as §1
# [8] = compound: Cc1ccc(-n2nc(C(C)(C)C)cc2NC(=O)Nc2ccc(OCCN3CCOCC3)c3ccccc23)cc1 [doramapimod]
# Outline: as §1
# [9] = compound: Cc1ccc(NC(=O)c2ccc(CN3CC[C@H](N(C)C)C3)c(C(F)(F)F)c2)cc1Nc1nccc(-c2cncnc2)n1 [bafetinib]
# Outline: as §1
# [10] = compound: Cc1cccc(CC(=O)N2CCc3c2ccc(-c2cn(C)c4ncnc(N)c24)c3F)n1
# Outline: as §1
# [11] = compound: Cc1cn(-c2cc(NC(=O)c3ccc(C)c(Nc4nccc(-c5cccnc5)n4)c3)cc(C(F)(F)F)c2)cn1 [nilotinib]
# Outline: as §1
# [12] = compound: Cc1nc(Nc2n[nH]c3c2CN(C(=O)N[C@H](CN(C)C)c2ccccc2)C3(C)C)c2sccc2n1
# Outline: as §1
# [13] = compound: Cc1nc(Nc2ncc(C(=O)Nc3c(C)cccc3Cl)s2)cc(N2CCN(CCO)CC2)n1 [dasatinib]
# Outline: as §1
# [14] = compound: Cc1ncc(-c2ccnc(Nc3ccc(S(C)(=O)=O)cc3)n2)n1C(C)C
# Outline: as §1
# [15] = compound: Cn1cc(-c2ccc3c(c2)CCN3C(=O)Cc2cccc(C(F)(F)F)c2)c2c(N)ncnc21
# Outline: as §1
# [16] = compound: Cn1cc(CNCC2CCN(c3ncc(C(=O)NO)cn3)CC2)c2ccccc21 [quisinostat]
# Outline: as §1
# [17] = compound: Cn1cncc1[C@@](N)(c1ccc(Cl)cc1)c1ccc2c(c1)c(-c1cccc(Cl)c1)cc(=O)n2C [tipifarnib]
# Outline: as §1
# [18] = compound: NC(=O)Nc1cc(-c2cccc(F)c2)sc1C(=O)N[C@H]1CCCNC1
# Outline: as §1
# [19] = compound: NC(=O)c1cnc(N[C@@H]2CCCC[C@@H]2N)nc1Nc1cccc(-n2nccn2)c1
# Outline: as §1
# [20] = compound: NC1(c2ccc(-c3nc4ccn5c(=O)[nH]nc5c4cc3-c3ccccc3)cc2)CCC1
# Outline: as §1
# UniProt Q6NUQ1, sequence (Q6NUQ1 whole entry, looked up): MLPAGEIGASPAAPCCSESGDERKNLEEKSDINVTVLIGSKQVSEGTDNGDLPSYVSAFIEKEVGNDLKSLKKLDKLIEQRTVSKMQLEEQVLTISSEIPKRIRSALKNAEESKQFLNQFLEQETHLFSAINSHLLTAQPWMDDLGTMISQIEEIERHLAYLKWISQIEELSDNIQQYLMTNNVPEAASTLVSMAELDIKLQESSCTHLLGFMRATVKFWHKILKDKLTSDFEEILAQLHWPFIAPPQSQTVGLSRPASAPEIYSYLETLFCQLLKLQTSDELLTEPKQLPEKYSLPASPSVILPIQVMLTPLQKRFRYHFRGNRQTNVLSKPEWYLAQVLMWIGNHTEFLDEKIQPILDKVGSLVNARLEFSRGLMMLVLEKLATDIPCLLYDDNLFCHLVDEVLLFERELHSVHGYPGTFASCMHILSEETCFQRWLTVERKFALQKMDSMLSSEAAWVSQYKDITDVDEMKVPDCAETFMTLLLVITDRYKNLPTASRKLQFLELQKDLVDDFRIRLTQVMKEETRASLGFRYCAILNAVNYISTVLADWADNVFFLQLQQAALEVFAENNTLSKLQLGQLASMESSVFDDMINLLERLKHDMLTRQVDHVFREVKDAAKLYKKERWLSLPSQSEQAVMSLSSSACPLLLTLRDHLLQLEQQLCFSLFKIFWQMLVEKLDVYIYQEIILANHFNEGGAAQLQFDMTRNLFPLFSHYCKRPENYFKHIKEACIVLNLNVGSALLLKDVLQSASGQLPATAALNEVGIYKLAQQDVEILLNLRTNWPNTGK
# UniProt Q5XPI4, sequence (Q5XPI4 whole entry, looked up): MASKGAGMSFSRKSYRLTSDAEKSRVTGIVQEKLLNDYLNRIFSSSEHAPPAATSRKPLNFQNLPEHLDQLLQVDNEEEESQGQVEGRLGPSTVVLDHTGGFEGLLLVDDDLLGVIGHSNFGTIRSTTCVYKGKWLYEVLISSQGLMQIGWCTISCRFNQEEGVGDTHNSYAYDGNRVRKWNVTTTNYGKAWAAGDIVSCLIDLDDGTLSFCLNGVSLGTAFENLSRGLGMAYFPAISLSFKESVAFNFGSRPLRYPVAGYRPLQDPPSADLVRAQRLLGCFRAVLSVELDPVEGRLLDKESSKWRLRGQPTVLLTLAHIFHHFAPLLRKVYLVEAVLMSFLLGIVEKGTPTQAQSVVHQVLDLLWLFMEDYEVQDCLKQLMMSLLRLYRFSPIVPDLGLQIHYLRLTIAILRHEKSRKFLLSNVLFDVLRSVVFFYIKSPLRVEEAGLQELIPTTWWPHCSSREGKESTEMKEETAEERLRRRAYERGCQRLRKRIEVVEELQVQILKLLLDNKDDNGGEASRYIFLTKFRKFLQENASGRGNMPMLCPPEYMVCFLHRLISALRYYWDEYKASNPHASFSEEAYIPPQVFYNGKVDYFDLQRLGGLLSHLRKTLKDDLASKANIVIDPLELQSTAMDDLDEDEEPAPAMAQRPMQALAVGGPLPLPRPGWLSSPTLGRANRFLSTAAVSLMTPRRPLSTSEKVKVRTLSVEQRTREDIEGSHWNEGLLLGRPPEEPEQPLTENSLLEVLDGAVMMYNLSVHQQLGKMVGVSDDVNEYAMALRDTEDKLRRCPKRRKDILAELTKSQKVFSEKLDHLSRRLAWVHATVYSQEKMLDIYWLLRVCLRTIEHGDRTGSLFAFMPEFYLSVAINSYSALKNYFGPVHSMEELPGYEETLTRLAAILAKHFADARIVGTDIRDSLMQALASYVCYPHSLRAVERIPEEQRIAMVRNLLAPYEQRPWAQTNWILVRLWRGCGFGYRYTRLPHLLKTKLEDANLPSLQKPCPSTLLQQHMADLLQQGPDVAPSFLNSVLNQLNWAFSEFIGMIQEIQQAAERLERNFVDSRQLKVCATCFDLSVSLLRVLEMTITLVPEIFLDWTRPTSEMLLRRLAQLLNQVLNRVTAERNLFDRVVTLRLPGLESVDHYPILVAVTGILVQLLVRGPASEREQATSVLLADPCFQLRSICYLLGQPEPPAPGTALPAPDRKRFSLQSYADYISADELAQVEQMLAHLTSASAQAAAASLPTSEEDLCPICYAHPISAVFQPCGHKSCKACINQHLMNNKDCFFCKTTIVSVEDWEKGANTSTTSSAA
# UniProt O43819, sequence (O43819 whole entry, looked up): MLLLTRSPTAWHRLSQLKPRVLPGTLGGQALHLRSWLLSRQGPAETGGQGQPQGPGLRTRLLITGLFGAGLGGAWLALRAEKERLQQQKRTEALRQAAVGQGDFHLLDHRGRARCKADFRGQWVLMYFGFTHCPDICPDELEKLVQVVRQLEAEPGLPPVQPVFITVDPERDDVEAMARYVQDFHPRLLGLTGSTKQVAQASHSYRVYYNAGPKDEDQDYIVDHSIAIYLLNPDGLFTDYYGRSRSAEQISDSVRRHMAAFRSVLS
# UniProt P28702, sequence (P28702 whole entry, looked up): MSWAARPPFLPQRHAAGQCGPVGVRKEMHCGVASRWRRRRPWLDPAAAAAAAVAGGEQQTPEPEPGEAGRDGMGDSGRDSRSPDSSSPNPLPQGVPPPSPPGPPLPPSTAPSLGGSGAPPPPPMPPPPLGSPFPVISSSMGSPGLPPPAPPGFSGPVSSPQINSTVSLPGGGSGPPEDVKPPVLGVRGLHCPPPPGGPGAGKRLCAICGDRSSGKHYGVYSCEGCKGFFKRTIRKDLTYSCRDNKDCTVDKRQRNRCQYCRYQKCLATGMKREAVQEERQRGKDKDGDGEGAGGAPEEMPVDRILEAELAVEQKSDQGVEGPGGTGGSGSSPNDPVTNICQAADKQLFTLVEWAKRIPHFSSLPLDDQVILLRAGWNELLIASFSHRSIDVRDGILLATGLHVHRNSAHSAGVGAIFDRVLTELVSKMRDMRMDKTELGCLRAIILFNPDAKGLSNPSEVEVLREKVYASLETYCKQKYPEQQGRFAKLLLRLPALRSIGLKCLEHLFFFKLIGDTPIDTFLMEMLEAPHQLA
# UniProt Q9NW64, sequence (Q9NW64 whole entry, looked up): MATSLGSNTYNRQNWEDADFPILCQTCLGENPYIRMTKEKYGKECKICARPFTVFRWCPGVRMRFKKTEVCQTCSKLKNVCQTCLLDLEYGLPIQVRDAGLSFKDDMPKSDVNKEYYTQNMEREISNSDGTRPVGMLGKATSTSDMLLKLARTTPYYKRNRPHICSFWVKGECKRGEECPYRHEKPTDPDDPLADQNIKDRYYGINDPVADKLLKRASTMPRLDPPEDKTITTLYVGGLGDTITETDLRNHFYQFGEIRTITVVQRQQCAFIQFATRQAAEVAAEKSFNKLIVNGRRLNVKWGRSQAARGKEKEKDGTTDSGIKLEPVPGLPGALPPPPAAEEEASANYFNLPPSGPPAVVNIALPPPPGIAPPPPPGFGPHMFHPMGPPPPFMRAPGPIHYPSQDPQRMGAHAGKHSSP
# UniProt Q9GZR2, sequence (Q9GZR2 whole entry, looked up): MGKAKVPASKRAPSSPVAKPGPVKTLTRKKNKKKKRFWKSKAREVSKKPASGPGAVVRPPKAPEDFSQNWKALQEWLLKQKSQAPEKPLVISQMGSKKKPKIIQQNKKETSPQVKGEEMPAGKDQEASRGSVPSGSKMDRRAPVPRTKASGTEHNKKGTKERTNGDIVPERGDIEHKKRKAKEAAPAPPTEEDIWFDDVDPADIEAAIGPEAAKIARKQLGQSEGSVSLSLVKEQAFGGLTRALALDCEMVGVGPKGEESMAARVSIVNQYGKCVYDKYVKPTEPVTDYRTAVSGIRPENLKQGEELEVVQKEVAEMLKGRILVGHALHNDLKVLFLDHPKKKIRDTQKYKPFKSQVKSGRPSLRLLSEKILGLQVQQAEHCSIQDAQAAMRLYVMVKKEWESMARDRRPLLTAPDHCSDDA
# UniProt P47736, sequence (P47736 whole entry, looked up): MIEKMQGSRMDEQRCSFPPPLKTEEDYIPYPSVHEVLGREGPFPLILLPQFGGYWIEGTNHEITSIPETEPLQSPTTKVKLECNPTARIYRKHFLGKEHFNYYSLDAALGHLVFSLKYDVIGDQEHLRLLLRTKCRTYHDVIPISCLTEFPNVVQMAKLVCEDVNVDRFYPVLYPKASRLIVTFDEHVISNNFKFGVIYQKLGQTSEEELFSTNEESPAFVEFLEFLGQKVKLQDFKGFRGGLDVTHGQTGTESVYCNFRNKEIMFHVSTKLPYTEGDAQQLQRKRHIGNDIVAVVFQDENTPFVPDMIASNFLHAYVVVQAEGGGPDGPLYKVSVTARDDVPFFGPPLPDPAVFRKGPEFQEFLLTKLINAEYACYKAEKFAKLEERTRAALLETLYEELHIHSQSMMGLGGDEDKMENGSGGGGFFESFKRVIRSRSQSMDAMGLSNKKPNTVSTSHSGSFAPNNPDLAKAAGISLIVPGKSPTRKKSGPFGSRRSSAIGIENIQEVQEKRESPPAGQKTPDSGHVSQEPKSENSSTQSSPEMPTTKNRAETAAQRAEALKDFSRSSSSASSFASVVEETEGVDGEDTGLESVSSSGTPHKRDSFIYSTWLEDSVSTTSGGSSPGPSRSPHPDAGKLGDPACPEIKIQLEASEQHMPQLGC
# UniProt P53805, sequence (P53805 whole entry, looked up): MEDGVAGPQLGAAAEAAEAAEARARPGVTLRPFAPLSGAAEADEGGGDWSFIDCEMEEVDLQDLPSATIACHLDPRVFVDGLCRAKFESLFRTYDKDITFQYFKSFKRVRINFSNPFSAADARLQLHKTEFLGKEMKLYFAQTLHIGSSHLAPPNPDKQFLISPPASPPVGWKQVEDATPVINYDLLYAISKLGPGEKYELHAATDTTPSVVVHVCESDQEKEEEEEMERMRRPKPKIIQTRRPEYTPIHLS
# UniProt Q53S08, sequence (Q53S08 whole entry, looked up): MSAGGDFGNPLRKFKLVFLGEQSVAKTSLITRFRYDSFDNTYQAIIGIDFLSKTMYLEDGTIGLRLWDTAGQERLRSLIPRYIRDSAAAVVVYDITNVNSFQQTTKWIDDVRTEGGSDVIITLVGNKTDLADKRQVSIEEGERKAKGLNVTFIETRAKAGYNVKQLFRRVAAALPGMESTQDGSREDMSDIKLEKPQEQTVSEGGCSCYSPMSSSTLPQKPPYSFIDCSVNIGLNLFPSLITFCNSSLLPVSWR
Target,log2 fold change [1],log2 fold change [2],log2 fold change [3],log2 fold change [4],log2 fold change [5],log2 fold change [6],log2 fold change [7],log2 fold change [8],log2 fold change [9],log2 fold change [10],log2 fold change [11],log2 fold change [12],log2 fold change [13],log2 fold change [14],log2 fold change [15],log2 fold change [16],log2 fold change [17],log2 fold change [18],log2 fold change [19],log2 fold change [20]
RCAN1 (UniProt P53805),-0.017,-0.048,-0.127,-0.088,-0.012,0.041,0.017,-0.039,0.123,-0.03,-0.457 (active),0.008,0.023,-0.055,0.038,-0.217,0.131,0.117,0.088,0.036
RBM22 (UniProt Q9NW64),-0.01,-0.011,0.038,0.034,0.008,-0.019,0.026,0.072,0.001,-0.016,-0.045,0.024,-0.072,-0.006,0.057,-0.022,-0.036,-0.027,0.01,0.033
RPLP0P6 (UniProt Q8NHW5),0.003,0.033,-0.013,0.014,0.016,-0.013,-0.005,0.001,0.274 (active),0.034,0.01,-0.027,0.018,0.001,0.026,-0.049,-0.02,0.002,0.005,-0.016
REXO4 (UniProt Q9GZR2),0,-0.128,0.017,0.349 (active),-0.003,-0.169,-0.017,-0.056,-0.06,-0.139,-0.001,-0.009,-0.008,0.021,0.008,0.013,0.015,0.03,-0.045,0.034
RAP1GAP isoform 4 (UniProt P47736),-0.019,-0.018,-0.044,0.044,-0.032,-0.044,-0.009,-0.001,-0.069,0.007,-0.002,-0.015,0,0.017,0.028,-0.046,-0.013,0.029,-0.021,-0.034
"RAPGEF2, A0A2R8YGD3",-0.014,0.015,0.024,-0.431 (active),0.018,0.038,0.014,-0.039,-0.171,0.266,-0.032,0.027,0.052,-0.036,0.008,-0.018,-0.017,0.054,-0.02,0.024
RAB6D (UniProt Q53S08),0.005,-0.008,-0.036,-0.058,0,0.189,0.015,-0.001,-0.136,0.154,-0.028,-0.019,-0.004,0.111,-0.008,-0.056,-0.162,-0.006,-0.013,-0.064
RPS29 (UniProt P62273),-0.024,0.03,0.054,0.793 (active),-0.02,-0.202,-0.128,-0.105,0.205,-0.315,0.117,0.072,0.22,0.061,0.112,0.361,0.094,-0.116,-0.024,-0.068
RNF123 (UniProt Q5XPI4),-0.013,-0.029,-0.015,-0.04,-0.068,-0.122,0.029,0.039,-0.002,0.011,0.012,-0.013,-0.059,0.022,0.054,-0.046,-0.006,0.04,0.019,0.01
SCO2 (UniProt O43819),0.118,-0.057,0.026,-0.163,0.092,0.048,-0.007,0.002,0.029,0.101,0.15,-0.283,-0.05,-0.337,0.106,0.007,-0.062,-0.005,0.05,-0.1
RARS (UniProt P54136),0.003,0.019,-0.047,0.039,-0.018,-0.078,0.019,0.042,-0.029,0.041,0.004,0,-0.074,-0.017,0.038,-0.017,0.006,0.049,0.015,-0.023
RIOK2 (UniProt Q9BVS4),-0.032,0.269,0.047,-0.028,0.016,0.829 (active),-0.011,-0.028,0.093,-0.012,0.002,0.034,0.01,0.537 (active),-0.023,-0.054,-0.013,0.05,0.198,-0.03
SDHC (UniProt Q99643),0.002,0.071,0.032,-0.244,0.004,0.179,-0.067,0.016,-0.004,0.133,-0.009,0.056,-0.001,-0.006,-0.015,0,-0.068,-0.057,-0.016,0.028
RXRB isoform 3 (UniProt P28702),0.085,-0.096,-0.011,0.046,-0.051,-0.074,0.006,-0.091,-0.11,0.023,0.01,-0.038,-0.018,0.001,0.095,-0.038,-0.052,0.032,-0.031,-0.199
RINT1 (UniProt Q6NUQ1),-0.069,-0.065,-0.06,-0.058,0.046,-0.039,0.025,0.069,-0.058,0.132,0.043,0.075,-0.115,0.028,0.012,-0.029,-0.044,0.071,0.001,-0.014
RFC5 (UniProt P40937),0.007,-0.058,-0.056,-0.047,0.016,-0.068,0.018,0.026,-0.039,0.018,0.005,0.001,-0.06,-0.005,0.025,-0.078,-0.023,0.074,0.025,-0.02
